The first test addresses LMO4. The test can be described thus: pooled miR-30 sensor sort-seq; sequence = guide strand. Conditions: shRNA.
On to TTCACTCGCAGGAATCGACTGT, for which the sensor-assay potency score (higher = more potent) was determined as 0.156.

In turn, TAAGATGATACACATTGCCTTG displayed a sensor-assay potency score (higher = more potent) of -0.884.

Take TCACTCGCAGGAATCGACTGTC: the sensor-assay potency score (higher = more potent) worked out at 0.214.

As for TAGTGAAACCGATCTCCCGGGA, the sensor-assay potency score (higher = more potent) is -0.538.

As to TTAAGATGATACACATTGCCTT, the sensor-assay potency score (higher = more potent) was -0.509.

For another test, the target named is LNPEP. The test is described as above. The note with it: shRNA.
Turning to TTTCTCATTACTTTCATCTGTG, the sensor-assay potency score (higher = more potent) was determined as 0.22.

Sequence TAAATAACTACATACTGCCCAA returned a sensor-assay potency score (higher = more potent) of -0.52.

Turning to TTATAGATGAGGTCTGTCTGAA, the sensor-assay potency score (higher = more potent) came out at 0.0575.

For TTGTTGTATAAAAAGTTCCTTT, the sensor-assay potency score (higher = more potent) is -0.495.

Sequence TACTGTGTCAGTAACTTTCTGG displayed a sensor-assay potency score (higher = more potent) of 0.276.

In turn, TACAGAAACAGCAACCACGATG gave a sensor-assay potency score (higher = more potent) of -0.798.

TTGAATAGATGCATAGCTGTGA showed a sensor-assay potency score (higher = more potent) of 0.497.

TTGAATAATTTCTTCCTTCAGT: the sensor-assay potency score (higher = more potent) was -0.0999.

TTCTGTACAAGCTTATTCCAGT yielded a sensor-assay potency score (higher = more potent) of -0.169.

Take TTTTGTTCTTCTCTGCTTCAGA: the sensor-assay potency score (higher = more potent) was -0.123.

TTCTCTTTGACAAAATCCCATG yielded a sensor-assay potency score (higher = more potent) of -1.18.

Regarding TTTCTTGGCTTGAAACTGCTGA, the sensor-assay potency score (higher = more potent) stood at 0.246.

In a further test the target is LNX1. Described as above. The note with it: shRNA.
TAATACAATATCTTTACAGTTA: the sensor-assay potency score (higher = more potent) was -0.86.

TTGGATAATGATATGGACCAGT showed a sensor-assay potency score (higher = more potent) of -0.0255.

For TTCTTCGTAATACAATATCTTT, the sensor-assay potency score (higher = more potent) was -1.2.

Sequence TAGATGATCATACTTTTCCTGA showed a sensor-assay potency score (higher = more potent) of -0.507.

TAGTTAGAGTAATTCTTCCTTT came in with a sensor-assay potency score (higher = more potent) of -0.396.

In the case of TTTATTCTTCCATCTCTGCTTA, the sensor-assay potency score (higher = more potent) was 0.44.

As to TTTTTGGATATTTACCACCTTC, the sensor-assay potency score (higher = more potent) is -0.64.

On to TACAGTTATACAAGCACCGTGG, for which the sensor-assay potency score (higher = more potent) is -0.0834.

In turn, AAAGCTTTGAGTACTATCGAGG had a sensor-assay potency score (higher = more potent) of -0.642.

The sequence TTGAGTACTATCGAGGATGATG came in with a sensor-assay potency score (higher = more potent) of -0.956.

TTACAGTTATACAAGCACCGTG came in with a sensor-assay potency score (higher = more potent) of -0.215.

As to TTGAGAATCACATGAAAGCTGT, the sensor-assay potency score (higher = more potent) amounted to 0.307.

Another test has as its target LONP1. The test is described as above. Conditions: shRNA.
TCGTCGATGAGGATCAGGGGGT yielded a sensor-assay potency score (higher = more potent) of -0.954.

The sequence TCTCTCTTTAGAAAGACGCCGA showed a sensor-assay potency score (higher = more potent) of -0.565.

The sequence TAACACCTTCTCCACTTGCTTC showed a sensor-assay potency score (higher = more potent) of -1.18.

TTGCGGACACCGCTCTCGCGGC: the sensor-assay potency score (higher = more potent) was -1.33.

In turn, AAACACTGGATGATCTTCCCGG came in with a sensor-assay potency score (higher = more potent) of 0.233.

For TAGAAGTCCTTCTTGTTCTCGG, the sensor-assay potency score (higher = more potent) stood at 0.532.

TTCAAATTCCTTCTTCAGCAGG gave a sensor-assay potency score (higher = more potent) of -0.339.

As to TGAAGCGGAAGTACTCTCGGTT, the sensor-assay potency score (higher = more potent) is -0.124.

Turning to ATCCTTGTCGTCCTTCTCCAGG, the sensor-assay potency score (higher = more potent) is -1.37.

TTTCCGTAACACCTTCTCCACT: the sensor-assay potency score (higher = more potent) was -1.42.

TTCAAGGCAATGATGTCCCGGA: the sensor-assay potency score (higher = more potent) is -0.021.

Values taken from the OligoGym collection.
Also: reference of the scale not given here.
